Only some compounds are listed: those with a hit (about 10% of all), similar ones and a draw of the others.
hNpr1 antagonist: Natriuretic polypeptide receptor (hNpr1) antagonism - Primary qHTS; Atrial natriuretic peptide receptor 1 (Homo sapiens), P16066; HEK293 hNpr1 GloSensor cGMP, ANP-stimulated luminescence; Potency, µM (top dose mostly 46.3 µM), inactives show top-dose activity change, negative = inhibition, hits mostly inhibitors; 76,000 tested, 1.6% active; calls by dose curve; note: nearly all actives have a fitted effect of over 60% in size
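HEK293 cells stably expressing human Npr1 and cGMP GloSensor pGS-40F, loaded 2 h with 2% GloSensor reagent, given compound 30 min at room temperature. Luminescence read before and 20 min after 0.1 nM hNppA.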
FLuc inh: Firefly luciferase inhibition profiling of diverse chemical library using quantitative high-throughput screening; Luciferin 4-monooxygenase (Photinus pyralis), P08659; purified P. pyralis luciferase, luminescence, biochemical; Potency, µM (highest dose often 115 µM), hits mostly inhibitors; 76,000 tested, 2.5% active; AID 1347043, 2019; note: nearly all actives have a fitted effect of over 65% in size
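FLuc 10nM, D-luciferin 10uM, ATP 10uM, Mg acetate 10mM, Tris acetate pH 7.5, Tween/BSA; cpd qHTS; enzyme added last; CCD luminescence.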
GPT2 inh: Primary qHTS assay for inhibitors of Glutamate pyruvate transaminase 2 (GPT2) | Recombinant GPT2, coupled pyruvate oxidase/HRP Amplex Red fluorescence | Potency, µM (titrated, usually from 57.7 µM), for inactives: top-dose activity change, negative = inhibition, most hits filed as inhibitors | 100,000 tested, 0.25% active; note: nearly all actives have a fitted effect of over 60% in size
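Fluorescence read-out: pyruvate from GPT2 turnover coupled to pyruvate oxidase, HRP and Amplex Red (0.2mM ThPP, 0.2U/mL PO and HRP, 50uM Amplex final). Substrates 250uM a-KG, 2mM L-alanine; enzyme 10ng/uL; 30 min RT.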
NIH3T3 tox: Cytotoxic Profiling in NIH 3T3 Cell Line of Diverse Libraries Using Quantitative High-Throughput Screening; NIH 3T3 viability, CellTiter-Glo ATP luminescence, 48-72 h; Potency, µM (highest dose often 96.7 µM), inactives show at the top dose activity change, negative = cytotoxicity, hits mostly inhibitors; 94,000 tested, 4.3% active; AID 1345082, 2018; note: nearly all actives have a fitted effect of over 55% in size
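Cytotoxicity was measured by CellTiter-Glo ATP luminescence after 48 or 72 h compound exposure at 37 °C. Mouse NIH 3T3 fibroblasts were seeded at 400 cells/well and dosed by 23 nL pin transfer.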
HEK293 tox: Cytotoxic Profiling in HEK 293 Cell Line of Diverse Libraries Using Quantitative High-Throughput Screening; HEK 293 viability, ATP luminescence (CellTiter-Glo), 48-72 h; Potency, µM (doses to about 115 µM), for the others: at the highest dose activity change, negative = cytotoxicity, usual class: inhibitors; 94,000 tested, 6.6% active; note: nearly all actives have a fitted effect of over 60% in size
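HEK 293 seeded at 250 cells/well receive compound via pintool. After 48 or 72 hr at 37 degree Celsius, 5% CO2 and 95% humidity, CellTiter-Glo is dispensed and luminescence read following 10 min at room temperature.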
Active calls of the source: *; i = inactive; ? = inconclusive; nt = no result given; [ ] = remark or other dose. Unless noted, calls come from the whole dose curve; as a rule, active = well fitted curve in the direction sought with a large enough effect; inconclusive = small, poorly fitted or top-dose-only effect, or another doubt; inactive = no such curve, though single readings can be large; an effect the other way counts as inactive or inconclusive. % is set by controls: 0 for no effect and ±100 for the full control effect; potency is the fitted concentration of half-maximal effect.

SMILES | hNpr1 antagonist | FLuc inh | GPT2 inh | NIH3T3 tox | HEK293 tox
Oc1cc(-c2csc3ccccc23)cc2c1OCCNC2 | -15.5% | i | i | ? | 20µM*
Cc1ccc(C2NC(=O)N(CC(=O)Nc3ccccc3)C3=C2C(=O)OC3)cc1 (configuration not stated) | -8.6% | i | 4.1% | ? | ?
O=C(N[C@@H]1CN(C(=O)Nc2cccc(C(F)(F)F)c2)CCC[C@H]1O)c1ccc(OCc2ccccc2)cc1 | 2.4% | i | -9.5% | 39.8µM* | 31.6µM*
CCOc1ccccc1CNC(=O)c1ccc2c(c1)CC(=O)N2C | -4.6% | i | i | ? | ?
O=C(COc1ccccc1)NCCn1cccc1-c1nc(-c2ccc3c(c2)OCO3)no1 | -17.5% | ? | -28.4% | 2.3% | -2.7%
Cc1cc(C)n(CCC(=O)N2CC(Oc3ccc(-c4nc(-c5ccccc5)no4)cc3)C2)n1 | 0.398µM* | ? | -8.4% | ? | 31.6µM*
Cn1cnc2cc(C(=O)N3CCC4(CC3)OCCCC4O)ccc21 (configuration not stated) | 8.8% | i | -4.1% | i | -20.4%
COc1ccc(C2Cn3nnc(-c4noc(-c5cccc(Cl)c5)n4)c3CO2)cc1 (configuration not stated) | 8.2% | i | i | -15.8% | -11.2%
c1ccc(-c2noc(CC3CCOC4(CCN(Cc5cccnc5)CC4)C3)n2)cc1 (configuration not stated) | ? | i | 4.7% | ? | 25.1µM*
COc1ccc(C(=O)N2CCC3(CC2)C(OC)C(=O)N3CC2CC2)c(OC)c1 (configuration not stated) | nt | nt | i | -8.4% | i
CCc1cccc(OC2CN(C(=O)C3CCCN(CC(N)=O)C3)C2)c1 (configuration not stated) | -1.6% | i | -2.7%[11.5 µM] | -6.8% | -14.8%
O=C(Cc1c[nH]c2ncc(-c3ccccc3)cc12)NCCCn1ccnc1 | -4.4%[70.6 µM] | i | 3.6%[88.5 µM] | ? | -7.0%[172 µM]
O=C(NC1CCCCC1)c1nc2sccn2c1-c1ccc(C(F)(F)F)cc1 | nt | nt | -9.3% | 39.8µM* | ?
CC(C)NC(=O)c1cc(-c2ccc(F)cc2)nc2c1cnn2C | nt | nt | nt | ? | 79.4µM*
CC(C)c1nc2c(c(-c3ccc(O)cc3)n1)CCN(Cc1ccc(C(F)(F)F)cc1)CC2 | 5.3% | i | -12.8% | 39.8µM* | 35.5µM*
CCCCC(=O)N1CCc2c(nc3cc(-c4ccccc4Cl)[nH]n3c2=O)C1 | -5.9% | i | 4.8% | 15.8µM* | ?
Cn1ncc2c(C(=O)NC3CC3)cc(-c3cc(Cl)cc(Cl)c3)nc21 | nt | nt | -12.1% | i | i
COc1ccc(C(=O)N[C@H]2COC[C@H]2Cc2cc(C)no2)c(OC)n1 | 1.5% | i | -6.5% | 3.9% | i
C[C@H]1COC2=C1C(=O)C(=O)c1c2ccc2c1CCCC2(C)C | nt | nt | 17.2µM* | nt | nt
Cc1ccc(C2Cn3nnc(C(=O)N4CCC(C(=O)NC5CCCC5)CC4)c3CO2)cc1 (configuration not stated) | 1.0% | 11.2µM* | i | i | 6.3%
CC(C)CCNC(=O)CCC1CCCN(S(=O)(=O)c2cccc(F)c2)C1 (configuration not stated) | nt | nt | 1.0% | ? | 44.7µM*
COCc1ccc2c(c1)c(OC(C)(C)C(=O)NC(C)C)nn2Cc1cccc(OC)c1 | 1.3%[70.6 µM] | i | -4.9%[88.5 µM] | ? | ?
COc1ccccc1OCCNC(=O)C1CCN(c2cn[nH]c(=O)c2)C1 (configuration not stated) | 13.8% | i | i | -1.1% | 1.2%
NCc1ccccc1-c1cnc2ccccc2c1 | nt | nt | ? | 100µM* | ?
COc1ccccc1N1CCN(C(=O)C[C@@H]2CCNC[C@@H]2Cc2cc(-c3ccc(F)cc3)on2)CC1 | -0.7% | i | -5.1% | ? | ?
SMILES | hNpr1 antagonist | FLuc inh | GPT2 inh | NIH3T3 tox | HEK293 tox
COc1ccc(-c2cc(C[C@@H]3C[C@H](NC(=O)c4ccccc4)C3(C)C)no2)cc1 | ? | i | -10.6%[88.5 µM] | ? | ?
CC(C)CNC(=O)CN1CCOc2c(O)cc(-c3cccc(Cl)c3)cc2C1 | -21.2% | i | -27.9% | ? | ?
Fc1ccccc1-c1cnc2n[nH]c(-c3ccc4c(c3)OCO4)c2n1 | -21.4%[70.6 µM] | i | -1.1%[88.5 µM] | -11.9%[138 µM] | ?
Cc1nn(-c2ccc(F)cc2)c(Oc2cccc(F)c2)c1CCC(=O)N1CCSCC1 | -17.4% | i | i | ? | 35.5µM*
Cn1ccc2c(C(=O)NCc3cccnc3)nc(-c3ccc([S+](C)(=O)[O-])cc3)cc21 | 2.3%[70.6 µM] | i | 0.0%[88.5 µM] | ? | ?
O=C(C[C@@H]1CCNC[C@@H]1Cc1cc(-c2ccccc2)on1)NCc1ccccc1 | -16.9%[70.6 µM] | i | ? | 100µM* | ?
C[S+](=O)([O-])NCCn1ccc2cc(OC3CCN(C(=O)C4CCCC4)CC3)cnc21 | -27.5%[70.6 µM] | i | 4.8%[88.5 µM] | 100µM* | ?
Cn1c(=O)c2c(ncn2CC(=O)N2CCC(CCOc3ccc(F)cc3)C2)n(C)c1=O (configuration not stated) | -30.3% | i | i | -24.1% | 89.1µM*
C[C@@H]1C(=O)O[C@H]2[C@H]1CC[C@@]1(C)Cc3sc(NC(=O)CC(C)(C)C)nc3[C@@H](C)[C@H]21 | -20.6%[70.6 µM] | 20µM* | 1.9%[88.5 µM] | ? | 31.6µM*
O=C(NCc1cccc(F)c1)c1nc2c(o1)CCN(Cc1cccc(Cl)c1)CC2 | ? | i | -12.1%[88.5 µM] | ? | ?
COCCN1Cc2[nH]nc(-c3cccc(OC)c3)c2CC1=O | -3.9%[70.6 µM] | i | -2.1%[88.5 µM] | 100µM* | ?
CSc1ccc(-c2cccc(C(=O)NCC(=O)NCc3ccc4c(c3)OCO4)c2)cc1 | nt | nt | i | -33.8% | ?
CN1CCC(N[C@H]2C[C@@H](Cc3cc(C(C)(C)C)on3)C2(C)C)CC1 | 1.6%[70.6 µM] | i | -8.2%[88.5 µM] | 50.1µM* | 28.2µM*
